Here are results for 14 compounds from PubChem BioAssay.

Active and inactive are the calls of the source.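 Rule for the calls, unless noted: active = inhibition at or above 50% at 10 µM; inactive = inhibition below 50%.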

The nature of experiment [1]: inhibitors of TNFa-induced NFkB p65 translocation, primary screen, imaging, HUVEC, MLSMR starter and 10KST1 sets (AID 438;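 active = inhibition above 20% together with a positive visual image hit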;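 note: compound added about 3h40 before a 20 min TNFalpha stimulation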;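 for inhibition: signal is the nuclear over cytoplasmic p65 intensity ratio per well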). Conditions: HUVEC TNFa-induced p65 nuclear translocation; cell count: measured here: nuclei count (cytotoxicity indicator), at 2.08 µM; inhibition: at 2 µM, stronger effect = higher value, 0% TNFa-plus-vehicle, 100% no-TNFa wells.
Experiment [2] can be described thus: reduction of polyQ htt aggregates in cells – imaging, exon1htt(103Q)mCFP cells, high-content imaging, primary screen (AID 483;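 active = visual image review flags a hit and inhibition of aggregation exceeds 20%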;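 note: compound exposure lasted 3 days before fixation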;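 for nuclei count: percent of the per-plate median nuclei count of sample wells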). The note with it: exon1htt(103Q)mCFP cell line, aggregate imaging, at 2 µM; inhibition of aggregation: stronger effect = higher value; nuclei count: measured here: cell count, toxicity.
A short description of experiment [3]: endothelial E-selectin expression blockers – imaging, HUVEC, immunofluorescence, MLSMR starter and 10KST1 sets, primary screen (AID 487;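 active = visually confirmed hit in the image check and inhibition above 20%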;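 for inhibition: signal is fraction of cell area covered by stained E-selectin grains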;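 for nuclei count: 100% = median nuclei count of all wells on the same plate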). The note with it: HUVEC TNFalpha-induced E-selectin immunofluorescence imaging, at 2 µM; inhibition: stronger effect = higher value; nuclei count: measured here: cell number, toxicity.
The target in experiment [4] is Voltage-gated potassium channel subunit beta-2 (Rattus norvegicus) (UniProt P62483). Kind of experiment: inhibitors of rat Kvbeta2 reductase activity – biochemical, NADPH fluorescence, primary screen (AID 622;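 active = fluorescence slope higher than the sample average by over 3 SD, cut at about -0.22 in these data, passing the limit was not always enough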;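 note: slope of raw intensity against log time taken from 70 to 1610 s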). Conditions: recombinant KvBeta, 4-cyanobenzaldehyde reduction, at 10 µM, stronger effect = higher value.
The target is the same in experiment [5]. Kind of experiment: enhancers of rat Kvbeta2 NADPH turnover – biochemical, NADPH fluorescence, primary screen (AID 623;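 active = NADPH fluorescence slope more negative than the mean of all samples by about 3 SD, 99.7% confidence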;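 note: fluorescence intensity change per second fitted from 20 to 320 s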). The note with it: Recombinant KvBeta, NADPH fluorescence decrease slope, 10 min; at 10 µM; stronger effect = lower value.
In experiment [6] the target is Alpha-2C adrenergic receptor (Homo sapiens) (UniProt P18825). Kind of experiment: compounds altering alpha2C-coupled GIRK flux – cell-based, HEK293 alpha2C/GIRK1/2, thallium flux, primary screen (AID 624;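 active = fluorescence slope after compound addition differing from the mean of all screened samples at 99.7% confidence, in either direction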;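 note: slope of fluorescence ratio to pre-addition baseline per second over 15 to 24 s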). Conditions: thallium flux BTC fluorescence, at 10 µM, actives lie on both sides.
A short description of experiment [7]: blockers of RIG-like receptor reporter activation – cell-based, Sendai virus stimulus, luciferase, 10K MLSCN set, TLR/RLR signaling modifier project, primary screen (AID 602276).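 Note: firefly luciferase from ISG56 promoter only with Renilla not read in this screen; 0% = Sendai virus plus DMSO and 100% = medium plus DMSO without virus.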 Conditions: HEK293 RL24 IRF3 luciferase reporter, at 10 µM, stronger effect = higher value.
Experiment [8] can be described thus: TLR3 IRF3 reporter activation blockers – cell-based, poly I:C stimulus, luciferase, 10K MLSCN set, primary screen (AID 602277;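 active = inhibition of the reporter signal at or above 50%; inactive = inhibition below 50%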). The note with it: HEK293-TLR3 RL24 IRF3 luciferase reporter, at 10 µM, stronger effect = higher value.

Chain of Alpha-2C adrenergic receptor (Homo sapiens) (P18825 whole entry, looked up): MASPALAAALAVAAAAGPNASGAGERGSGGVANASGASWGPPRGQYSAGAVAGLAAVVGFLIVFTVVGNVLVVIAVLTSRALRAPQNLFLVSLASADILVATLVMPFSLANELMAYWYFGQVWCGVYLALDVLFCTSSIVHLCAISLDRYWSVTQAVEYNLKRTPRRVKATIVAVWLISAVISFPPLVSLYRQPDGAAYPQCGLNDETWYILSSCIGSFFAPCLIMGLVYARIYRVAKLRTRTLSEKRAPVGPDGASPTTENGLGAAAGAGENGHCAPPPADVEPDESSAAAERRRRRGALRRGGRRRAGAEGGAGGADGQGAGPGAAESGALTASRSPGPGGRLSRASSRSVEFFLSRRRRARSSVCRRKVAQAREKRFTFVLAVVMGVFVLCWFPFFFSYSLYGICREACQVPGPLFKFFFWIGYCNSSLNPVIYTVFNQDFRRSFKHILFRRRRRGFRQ
Chain of Voltage-gated potassium channel subunit beta-2 (Rattus norvegicus) (P62483 whole entry, looked up): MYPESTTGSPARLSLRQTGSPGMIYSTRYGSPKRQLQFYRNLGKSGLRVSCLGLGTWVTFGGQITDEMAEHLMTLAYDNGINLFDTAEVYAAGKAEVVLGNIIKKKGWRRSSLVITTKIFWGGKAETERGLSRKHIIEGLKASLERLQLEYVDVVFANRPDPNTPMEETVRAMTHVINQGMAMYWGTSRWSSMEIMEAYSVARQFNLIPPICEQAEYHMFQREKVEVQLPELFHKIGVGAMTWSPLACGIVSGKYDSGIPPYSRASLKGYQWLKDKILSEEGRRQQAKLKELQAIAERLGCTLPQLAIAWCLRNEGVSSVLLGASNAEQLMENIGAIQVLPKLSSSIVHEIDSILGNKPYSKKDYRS

`CCOC(=O)N1CCN(C(=O)c2ccc3c(=O)n(Cc4ccc(OC)cc4)c(=S)[nH]c3c2)CC1`: the cell count in experiment [1] was 475. Also, the inhibition in experiment [1] was -17% (inactive); in experiment [3], 2.4% (inactive); in experiment [7], 11.9% (inactive); in experiment [8], 10% (inactive). Besides, in experiment [2], the inhibition of aggregation is 45.2% (active). For the same compound, the values for the nuclei count in experiment [2] and in experiment [3] were 59.2% and 88.2%, respectively. Besides, the fluorescence slope in experiment [4] is -0.496 (inactive). Also, the NADPH fluorescence slope in experiment [5] is -2.2e-05 (inactive). Besides, in experiment [6], the slope is 0.00659 (inactive).
With `COc1ccc(CCNC(=O)c2cc3sc(Cl)cc3n2C)cc1OC`, the cell count in experiment [1] stood at 611. Moreover, the inhibition in experiment [1] was 4.1% (inactive); in experiment [3] it was 2.3% (inactive); in experiment [7] it was -15.3% (inactive); in experiment [8], -18.8% (inactive). Besides, in experiment [2], the inhibition of aggregation was -8.1% (inactive). Besides, the nuclei count was 99.5% in experiment [2] and 89% in experiment [3]. Further, in experiment [4], the fluorescence slope is -0.626 (inactive). In addition, the NADPH fluorescence slope in experiment [5] was -4e-05 (inactive). Also, the slope in experiment [6] is 0.00715 (inactive).
Regarding `O=C(COc1ccccc1)N1CCN(c2ncnc3c2cnn3-c2ccccc2)CC1`, the cell count in experiment [1] was found to be 476. Also, the inhibition was 1% (inactive) in experiment [1], -4.4% (inactive) in experiment [3], 14.5% (inactive) in experiment [7] and -0.433% (inactive) in experiment [8]. Besides, the inhibition of aggregation in experiment [2] was 1.3% (inactive). Besides, the nuclei count in experiment [2] came to 108%; in experiment [3], 119%. Further, the fluorescence slope in experiment [4] is -0.623 (inactive). Further, the NADPH fluorescence slope in experiment [5] was -4e-05 (inactive). Besides, in experiment [6], the slope is 0.00515 (inactive).
`C=CCOC(=O)CCC(=O)Nc1cc(OC)nc(OC)n1`: in experiment [1], the cell count stood at 653. In addition, the inhibition in experiment [1] is -12.9% (inactive); in experiment [3], -0.8% (inactive); in experiment [7] it was 12.4% (inactive); in experiment [8], 19.2% (inactive). Besides, the inhibition of aggregation in experiment [2] was -1.7% (inactive). Further, the nuclei count is 109% in experiment [2] and 116% in experiment [3]. For the same compound, in experiment [4], the fluorescence slope is -0.422 (inactive). The NADPH fluorescence slope in experiment [5] was -4.9e-06 (inactive). Moreover, the slope in experiment [6] is 0.00745 (inactive).
Consider `COc1cccc(-c2nnc(SCC(N)=O)n2-c2ccc(Cl)cc2)c1`, for which the cell count in experiment [1] amounted to 327. Also, the inhibition in experiment [1] is -6.5% (inactive); in experiment [3], -60.5% (inactive); in experiment [7], 8.3% (inactive); in experiment [8] it was 13.1% (inactive). For the same compound, the inhibition of aggregation in experiment [2] is -11.9% (inactive). Moreover, the nuclei count in experiment [2] worked out at 107%; in experiment [3], 94.5%. The fluorescence slope in experiment [4] was -0.495 (inactive). For the same compound, in experiment [5], the NADPH fluorescence slope is -0.000142 (inactive). The slope in experiment [6] was 0.00431 (inactive).
On to `Cc1cc(C)nc(SCCS(=O)Cc2ccc(Cl)cc2)n1` (centres undefined), for which, in experiment [1], the cell count was determined as 306. For the same compound, the inhibition is -3.8% (inactive) in experiment [1], 32.1% (inactive) in experiment [3], 5.96% (inactive) in experiment [7] and 8.92% (inactive) in experiment [8]. Also, the inhibition of aggregation in experiment [2] was -16.7% (inactive). Besides, the nuclei count in experiment [2] turned out to be 108%; in experiment [3], 95%. For the same compound, the fluorescence slope in experiment [4] is -0.503 (inactive). Besides, the NADPH fluorescence slope in experiment [5] is 6.2e-06 (inactive). Moreover, in experiment [6], the slope was 0.00559 (inactive).
As for `CCOCCCNC(=O)C1CCN(S(=O)(=O)c2c(C)noc2/C=C\c2ccc(OC)cc2)CC1`, in experiment [1], the cell count was found to be 345. Besides, the inhibition was 1.2% (inactive) in experiment [1], -122% (inactive) in experiment [3], -4.28% (inactive) in experiment [7] and 0.813% (inactive) in experiment [8]. The inhibition of aggregation in experiment [2] is 32.8% (inactive). The figures for the nuclei count in experiment [2] and in experiment [3] were 99.9% and 114%, respectively. Further, the fluorescence slope in experiment [4] was -0.36 (inactive). In addition, the NADPH fluorescence slope in experiment [5] was 3.9e-05 (inactive). Moreover, the slope in experiment [6] was 0.00493 (inactive).
With `CC1=C(C(=O)NC2CCCC(C)C2C)C2(CCCCC2)OC1=O` (centres undefined), the cell count in experiment [1] was 515. Further, the inhibition in experiment [1] is 3.3% (inactive); in experiment [3], -37.4% (inactive); in experiment [7], -0.153% (inactive); in experiment [8], 17.7% (inactive). The inhibition of aggregation in experiment [2] is 18.1% (inactive). In addition, the nuclei count in experiment [2] is 64.9%; in experiment [3] it was 114%. Moreover, the fluorescence slope in experiment [4] was -0.598 (inactive). The NADPH fluorescence slope in experiment [5] was -6.8e-07 (inactive). Further, in experiment [6], the slope was 0.00687 (inactive).
As to `O=S(c1ccsc1)c1ccsc1`, the cell count in experiment [1] was 444. For the same compound, the inhibition in experiment [1] was 6.5% (inactive); in experiment [3] it was 13% (inactive); in experiment [7] it was 19.8% (inactive); in experiment [8], 26.3% (inactive). The inhibition of aggregation in experiment [2] was 1.4% (inactive). Moreover, the values for the nuclei count in experiment [2] and in experiment [3] were 95.8% and 99.8%, respectively. For the same compound, the fluorescence slope in experiment [4] was -0.497 (inactive). Further, the NADPH fluorescence slope in experiment [5] is -4.1e-05 (inactive). Further, in experiment [6], the slope was 0.00527 (inactive).
Take `CCCS(=O)(=O)N1CCN(C(=O)c2cccnc2)CC1`: the cell count in experiment [1] is 374. In addition, the inhibition in experiment [1] was 5.5% (inactive); in experiment [3], 18.3% (inactive); in experiment [7] it was 8.38% (inactive); in experiment [8], 19.6% (inactive). Also, the inhibition of aggregation in experiment [2] is -5.9% (inactive). The values for the nuclei count in experiment [2] and in experiment [3] were 98.3% and 114%, respectively. Besides, in experiment [4], the fluorescence slope is -0.431 (inactive). In experiment [5], the NADPH fluorescence slope was -6.9e-05 (inactive). Further, the slope in experiment [6] is 0.0059 (inactive).
With `C=CCSc1n[nH]c(-c2ccc(OC)cc2)n1`, the cell count in experiment [1] turned out to be 244. Moreover, the inhibition in experiment [1] is 17.3% (inactive); in experiment [3], -73.2% (inactive); in experiment [7], -90.7% (inactive); in experiment [8] it was -168% (inactive). The inhibition of aggregation in experiment [2] was -8.3% (inactive). Moreover, the nuclei count in experiment [2] turned out to be 89.5%; in experiment [3] it was 103%. Besides, in experiment [4], the fluorescence slope is -0.417 (inactive). In addition, in experiment [5], the NADPH fluorescence slope is -9.3e-05 (inactive). Besides, the slope in experiment [6] is 0.00611 (inactive).
Turning to `COc1cc(NC2=CC(=O)CC(C)(C)C2)cc(OC)c1`, the cell count in experiment [1] worked out at 346. For the same compound, the inhibition in experiment [1] is 7.5% (inactive); in experiment [3], -3.1% (inactive); in experiment [7] it was -4.89% (inactive); in experiment [8], -12.1% (inactive). Besides, the inhibition of aggregation in experiment [2] was -8.1% (inactive). Moreover, the nuclei count in experiment [2] amounted to 110%; in experiment [3], 103%. The fluorescence slope in experiment [4] is -0.373 (inactive). Moreover, the NADPH fluorescence slope in experiment [5] is 6.9e-06 (inactive). The slope in experiment [6] is 0.00551 (inactive).
Regarding `COC(=O)Cn1c(CN2CCN(c3ccccc3F)CC2)nc2c1c(=O)n(C)c(=O)n2C`, the cell count in experiment [1] amounted to 633. The inhibition in experiment [1] is -1.4% (inactive); in experiment [3], 7.8% (inactive); in experiment [7] it was 7.96% (inactive); in experiment [8], 19.6% (inactive). Further, in experiment [2], the inhibition of aggregation is -18.2% (inactive). The nuclei count in experiment [2] was 90.2%; in experiment [3], 87.6%. The fluorescence slope in experiment [4] is -0.555 (inactive). Besides, the NADPH fluorescence slope in experiment [5] is -3.8e-05 (inactive). Moreover, in experiment [6], the slope was 0.0082 (inactive).
For the compound `CCc1nnc(NC(=O)C2CC(=O)N(Cc3ccco3)C2)s1` (centres undefined), in experiment [1], the cell count stood at 428. In addition, the inhibition in experiment [1] was 7.3% (inactive); in experiment [3], -0.2% (inactive); in experiment [7], 13.8% (inactive); in experiment [8] it was 22.1% (inactive). In addition, the inhibition of aggregation in experiment [2] is -11.1% (inactive). In addition, the nuclei count in experiment [2] amounted to 104%; in experiment [3], 106%. The fluorescence slope in experiment [4] is -0.507 (inactive). In addition, the NADPH fluorescence slope in experiment [5] is -6.1e-05 (inactive). For the same compound, the slope in experiment [6] is 0.00457 (inactive).
